PubChem BioAssay (NCI)
Compounds without any hit were thinned out: in the full panel of roughly 83,000, 20% have a hit.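 Single-dose data. Exposure time 48 hours. Values below 10 considered active.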 The source made the active and inactive calls.

Legend:
Test in all cases: NCI-60 one-dose screen, 48 h (100 = growth as untreated, 0 = no growth, -100 = all killed)
Conditions in all cases: 10 µM unless noted
[1] = test system: NCI-H23 lung
[2] = test system: NCI-H226 lung
[3] = test system: NCI-H322M lung
[4] = test system: HOP-62 NSCLC
[5] = test system: NCI-H460 lung
[6] = test system: HOP-92 NSCLC
[7] = test system: NCI-H522 lung
[8] = test system: A549/ATCC NSCLC
[9] = test system: 786-0 renal
[10] = test system: COLO 205 colon
[11] = test system: DU-145 prostate
[12] = test system: K-562 leukemia
[13] = test system: MALME-3M melanoma
[14] = test system: MDA-MB-231 breast
[15] = test system: RXF 393 renal
[16] = test system: SF-268 CNS
[17] = test system: SF-295 CNS
[18] = test system: SF-539 CNS
[19] = test system: UACC-257 melanoma
[20] = test system: M14 melanoma

Measured: growth

c1n[nH]cc1-c1nc2ccc3[nH]ncc3c2c2c1CC1(CCOCC1)CC2
inactive: [1] 44.2% | [2] 27.3% | [3] 48.6% | [4] 55.5% | [5] 29.4% | [6] 70.7% | [8] 44.7% | [9] 48.2% | [10] 30.3% | [11] 41.6% | [12] 39.5% | [13] 22.6% | [14] 59.4% | [16] 34.4% | [17] 65.8% | [18] 26.6% | [19] 53% | [20] 23.9%
active: [7] 7.31% | [15] -15.8%

COc1ccc2oc(=O)c(-c3csc(N/N=C(\C)c4cc(OC)c(OC)c(OC)c4)n3)cc2c1
inactive: [1] 84% | [2] 89.7% | [3] 96.8% | [4] 109% | [5] 79.1% | [6] 96.8% | [7] 85.8% | [8] 101% | [9] 90.5% | [10] 99.8% | [11] 101% | [12] 92.3% | [13] 85% | [14] 86.8% | [15] 85.7% | [16] 99.3% | [17] 92% | [18] 103% | [19] 106% | [20] 91.9%

COc1ccc(NC(=O)Cn2c(/C=C/c3ccc([N+](=O)[O-])cc3)nc3ccccc3c2=O)cc1
inactive: [1] 34.9% | [2] 21.2% | [3] 70.2% | [4] 33.2% | [5] 42.3% | [7] 73% | [8] 75.9% | [10] 85.3% | [11] 88.8% | [12] 120% | [13] 72.4% | [16] 64.9% | [17] 56.3% | [18] 30.3% | [19] 86.3% | [20] 69.5%
active: [6] -12% | [9] 9.31% | [14] -18.4% | [15] -57.8%
